Article PMC4336329 (PLoS ONE, 2015)
The whole screen tested about 310,000 compounds, of which about 2,200 (0.71%) showed an effect of 50% or more. Effects have a minus sign here. This is one part of a sample in which strong results are shown more often than they occur.

target: human ether-à-go-go-related gene (hERG) potassium channel (human, UniProt Q12809); assay: primary screen, population patch clamp on CHO cells stably expressing hERG; higher = less effect of the substance
Sequence (Q12809 whole entry, looked up): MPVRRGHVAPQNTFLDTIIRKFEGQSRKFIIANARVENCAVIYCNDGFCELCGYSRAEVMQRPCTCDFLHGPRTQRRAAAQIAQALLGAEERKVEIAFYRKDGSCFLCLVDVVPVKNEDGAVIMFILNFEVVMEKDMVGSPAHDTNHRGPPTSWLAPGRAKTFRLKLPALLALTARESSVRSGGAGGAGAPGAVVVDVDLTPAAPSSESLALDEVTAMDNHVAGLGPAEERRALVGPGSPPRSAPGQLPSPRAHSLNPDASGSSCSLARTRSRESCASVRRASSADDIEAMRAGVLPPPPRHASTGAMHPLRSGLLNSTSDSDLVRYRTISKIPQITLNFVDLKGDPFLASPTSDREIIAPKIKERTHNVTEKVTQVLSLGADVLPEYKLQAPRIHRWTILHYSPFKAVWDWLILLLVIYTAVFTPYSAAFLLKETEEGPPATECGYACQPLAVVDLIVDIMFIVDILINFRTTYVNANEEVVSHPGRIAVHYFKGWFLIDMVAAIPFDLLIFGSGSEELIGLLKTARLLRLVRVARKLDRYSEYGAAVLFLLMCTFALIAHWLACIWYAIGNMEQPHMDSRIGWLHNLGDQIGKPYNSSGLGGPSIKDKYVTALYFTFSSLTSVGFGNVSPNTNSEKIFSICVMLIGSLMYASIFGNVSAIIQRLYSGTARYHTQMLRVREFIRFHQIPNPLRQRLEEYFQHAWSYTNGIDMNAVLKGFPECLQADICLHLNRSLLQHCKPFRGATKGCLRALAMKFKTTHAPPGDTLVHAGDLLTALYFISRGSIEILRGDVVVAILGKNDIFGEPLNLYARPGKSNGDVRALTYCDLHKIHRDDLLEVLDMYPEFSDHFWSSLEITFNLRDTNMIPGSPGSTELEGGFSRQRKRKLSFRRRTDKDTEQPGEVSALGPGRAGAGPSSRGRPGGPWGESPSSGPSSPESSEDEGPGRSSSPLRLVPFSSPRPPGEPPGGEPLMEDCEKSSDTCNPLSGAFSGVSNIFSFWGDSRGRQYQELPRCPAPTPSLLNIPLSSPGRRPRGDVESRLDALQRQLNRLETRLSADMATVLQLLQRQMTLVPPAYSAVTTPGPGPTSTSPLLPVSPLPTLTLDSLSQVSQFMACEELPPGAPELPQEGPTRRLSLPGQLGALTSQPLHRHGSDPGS

SMILES | hERG current change (%, negative = inhibition) at 1uM
c1ccc(-c2noc(-c3ccc4c(c3)OCO4)n2)nc1 | 14.3%
Cl.O=[N+]([O-])c1ccc2ncnc(N3CCN(Cc4ccc5c(c4)OCO5)CC3)c2c1 | 11.4%
CCOC(=O)c1sc2nc(C)nc(NCc3ccc(F)cc3)c2c1C | 17.8%
CN(Cc1ccccc1)C(=O)c1nn2cccnc2c1Cl | 13.2%
CCOC(=O)c1cnc(N)nc1C(F)(F)F | -2.92%
Cc1cccc(C)c1N(CC(=O)N1CCCC1)S(C)(=O)=O | 16.2%
Br.O=C(CN1CCCCC1CO)c1ccc(OC(F)F)cc1 (stereo not drawn) | -21.3%
COc1ccc(-c2oc3ncn(CCN4CCOCC4)c(=N)c3c2-c2ccc(OC)cc2)cc1 | -7.75%
c1ccc(-c2nc3nonc3c3nc4ccccc4n23)cc1 | -1.03%
COCC1OS(=O)(=O)NC(CC(=O)SC(C)(C)C)C1C (stereo not drawn) | 9.98%
COc1cccc(CN2C(=O)[C@H]3Cc4c([nH]c5ccccc45)C(C)(C)N3C2=O)c1 | 15.2%
O=C(Nc1ccc(C(F)(F)F)cc1)c1csc(-c2ccncc2)n1 | -2.94%
O=C(CN1CCN(C(=O)c2cccc(F)c2)CC1)Nc1ccccc1F | -36.4%
CCOC(=O)c1c(NC(=O)c2ccccc2C(=O)O)sc2c1CCC2 | 2.17%
O=C(CN1CCN(CC(=O)Nc2ccc(OCc3ccccc3)cc2)CC1)Nc1ccc(F)cc1 | -81.5%
Cc1ccsc1C(=O)C1CCCN(Cc2ccccc2O)C1 (stereo not drawn) | -3.16%
O=C(Nc1ccnn1C1CCN(C2CCCC2)CC1)c1ccccc1 | 13.3%
CCc1ccc2oc(=O)cc(CN3CCN(Cc4ccccc4)CC3)c2c1 | -17.6%
CCOC(=O)c1ccc(NC(=O)CNC(=O)c2ccccc2)cc1 | 7.06%
Cc1cccc2cc(-c3nc4c(C)cccn4c3NCc3ccco3)c(=O)[nH]c12 | 2.58%

SMILES | hERG current change (%, negative = inhibition) at 1uM
Cc1ccccc1NC(=O)CN1CCN(Cc2ccccc2)CC1 | 1.75%
O=C(Nc1ccncc1)c1ccc(F)cc1 | 7.66%
Cc1cccc(-n2c(SCC(=O)NC3CCCC3)nnc2-c2ccoc2C)c1 | -68.6%
OCC1(Cc2ccc(Cl)cc2)CCN(Cc2ccc(F)c(F)c2)CC1 | -4.29%
N#Cc1ccccc1S(=O)(=O)N1CCC(C(=O)NCc2ccccc2CN2CCCC2)CC1 | -45.7%
CC(C)OCCCn1c(SC(C)C(=O)NCC2CCCO2)nc2cc(Cl)ccc2c1=O (stereo not drawn) | 7.81%
COc1ccc(C(=O)N2CCN(CCc3ccccc3)CC2)cc1[N+](=O)[O-] | -73.5%
CCOC(=O)c1[nH]c2ccc(F)cc2c1NC(=O)CN1CCN(C/C=C/c2ccccc2)CC1 | -77.3%
O=C(CSc1nc2ccccc2c(=O)n1CCCO)NCc1ccccc1 | -4.26%
O=C(O)C(=O)O.OCC1CCCCN1CC(O)COC(c1ccc(F)cc1)c1ccc(F)cc1 (stereo not drawn) | -60.9%
COc1ccc(C(=O)NC2CC2)cc1OC1CCN(Cc2ccc(F)cc2F)CC1 | -75.1%
CN(C(=O)COC(=O)/C=C/c1ccc2ccccc2n1)C1CCS(=O)(=O)C1 (stereo not drawn) | 12.9%
CCn1cc(C2N3CC4(C)CN2CC(C)(C3)C4=O)c2ccccc21 (stereo not drawn) | 4.63%
NC(=O)CCCn1c(C(=O)c2cc(Cl)c(N)c(Cl)c2)c2ccc(C(F)(F)F)cc2[n+]1[O-] | 5.14%
CCOC(=O)c1c(C)[nH]c(N=Nc2cccc(OC)c2)c1C | 6.77%
CN1C(=O)CSc2ccc(NC(=O)Nc3ccccn3)cc21 | 8.01%
Cc1cccc(NC(=O)CN2CCOCC2)c1C | 12.2%
CC(C)N(CCNC(=O)c1ccc(CS(=O)(=O)c2c(Cl)cccc2Cl)o1)Cc1ccccc1 | -3.94%
CCc1ccc(NC(=O)C(=O)NCCN2CCN(S(C)(=O)=O)CC2)cc1 | 18.2%
CCSc1nc2sc3c(c2c(=O)[nH]1)CC(C)(CC)OC3 (stereo not drawn) | 18.7%

SMILES | hERG current change (%, negative = inhibition) at 1uM
COC(C(=O)Nc1ccc(S(=O)(=O)Nc2c(C)cccc2C)cc1)c1ccccc1 (stereo not drawn) | -69.6%
CCC(=O)c1ccc(OCC(O)CNCc2ccc(F)cc2)cc1 (stereo not drawn) | -12.8%
CC1CCC(C(C)C)C(OC(=O)C[n+]2cc(-c3ccc(Cl)cc3)n3c2CCCCC3)C1.[Cl-] (stereo not drawn) | -19.9%
Cc1cc(CNC(=O)CC2C(=O)NCCN2CC(C)(C)C)nn1C (stereo not drawn) | 10.4%
CC12CC3(C)CC(C)(C1)CC(C(=O)NCC(=O)O)(C2)C3 | 19.5%
C[C@H](NC(=O)c1nc[nH]c1C(=O)N[C@@H](CCCCNC(=O)OC(C)(C)C)C(=O)OC(C)(C)C)c1ccccc1 | 19.1%
Cl.OC(COCC1COc2ccccc2O1)CN1CCN(c2ccccc2)CC1 (stereo not drawn) | -24.7%
Cc1sc2ncnc(SCC(=O)N3CCN(C(=O)c4ccco4)CC3)c2c1C | -67.3%
CCN(CC1CCCO1)C(=O)c1cc(COc2ccc(F)cc2F)on1 (stereo not drawn) | 2.73%
Cc1ccc(CSc2ccc3nnc(-c4ccccn4)n3n2)cc1 | -36.5%
O=C(OCc1ccc([N+](=O)[O-])cc1)c1cc(S(=O)(=O)N2CCCCC2)ccc1N1CCOCC1 | -77.9%
O=C(O)C1C2C=CC(C2)C1C(=O)NCc1ccoc1 (stereo not drawn) | 14.3%
CC(OC(=O)CCC(=O)c1ccccc1)C(=O)Nc1ccc(F)cc1 (stereo not drawn) | -299%
CCN1CCN(C(c2ccc(OC)cc2)C(O)C(=O)c2c[nH]c3ccccc23)CC1 (stereo not drawn) | -64.4%
O=C(CN1CCN(S(=O)(=O)c2ccccc2)CC1)Nc1ccccc1C(=O)NC1CC1 | 1.22%
COc1ccc(C(=O)NC2CC3CCCC(C2)N3CC(C)C)cc1OC (stereo not drawn) | 8.35%
COc1ccc(NC(=O)N2CC(C)OC(C)C2)cc1OC (stereo not drawn) | 9.39%
Cc1c(C(=O)NCc2ccc3c(c2)OCO3)oc2ccc(S(=O)(=O)N3CCCC3)cc12 | 19.4%
CC1=Nc2cc(C(=O)NCCCN3CCOCC3)ccc2Sc2c(C)ccc(C)c21 | 14.7%
c1ccc(NC2=NCCCCS2)cc1 | -9.85%
